These results are taken from the supplement of paper PMC7724964.

Holding throughout (experiment): phage ELISA signal ratio (GST-PRM binding over GST background); higher = stronger binding of peptide-phage to the PRM
In general terms: In an ELISA, binding on a coated surface is turned into a signal by an enzyme label.

Experiment [1] concerns the target T1, NXT1 1-140 NTF2 (domain begin residue: 1, domain end residue: 140), Q9UKK6.
T1 chain: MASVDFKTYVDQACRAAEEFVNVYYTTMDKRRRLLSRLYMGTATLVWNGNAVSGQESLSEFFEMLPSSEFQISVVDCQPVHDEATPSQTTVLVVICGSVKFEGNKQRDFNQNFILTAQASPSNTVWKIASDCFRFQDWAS
The gist of the method: (§1)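 Five rounds of selection were carried out against human peptide recognition domains fused to the C-terminus of glutathione S-transferase (GST) and expressed in 96-well plates. The M13 phage library presented randomized hexadecapeptides, cysteine-free and glycine-flanked, on the gene-8 major coat protein. For each value, the phage ELISA signal on the GST-domain fusion was divided by the signal on GST alone.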

For experiment [2], the target named is T2, NR2C1 355-603 Hormone_recep (domain begin residue: 355, domain end residue: 603), P13056.
T2 chain: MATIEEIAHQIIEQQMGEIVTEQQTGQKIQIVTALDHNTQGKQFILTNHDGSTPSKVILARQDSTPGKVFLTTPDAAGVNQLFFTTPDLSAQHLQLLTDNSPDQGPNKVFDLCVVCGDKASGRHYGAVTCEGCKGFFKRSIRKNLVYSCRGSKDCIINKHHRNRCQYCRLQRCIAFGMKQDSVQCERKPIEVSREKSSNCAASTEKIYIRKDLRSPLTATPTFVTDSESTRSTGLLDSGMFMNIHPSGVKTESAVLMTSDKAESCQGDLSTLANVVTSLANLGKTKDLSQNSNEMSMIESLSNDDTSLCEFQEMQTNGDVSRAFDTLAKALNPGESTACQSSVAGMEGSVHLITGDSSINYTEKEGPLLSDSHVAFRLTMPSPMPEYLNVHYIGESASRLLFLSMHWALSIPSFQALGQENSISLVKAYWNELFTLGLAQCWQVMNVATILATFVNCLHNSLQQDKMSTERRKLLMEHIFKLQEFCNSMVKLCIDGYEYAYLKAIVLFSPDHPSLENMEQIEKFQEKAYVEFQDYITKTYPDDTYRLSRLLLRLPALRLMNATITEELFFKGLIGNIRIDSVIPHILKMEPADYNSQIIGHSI
The gist of the method: as §1

Experiment [3] addresses NXF1 203-359 LRR_1 (domain begin residue: 203, domain end residue: 359). The gist of the method:
as §1

Experiment [4] has as its target PABPC1 544-623 PABP (domain begin residue: 544, domain end residue: 623). The gist of the method:
as §1

Experiment [5] has as its target NXF1 565-619 TAP_C (domain begin residue: 565, domain end residue: 619). The gist of the method:
as §1

In experiment [6] the target is T3, NR1H3 204-447 Hormone_recep (domain begin residue: 204, domain end residue: 447), Q13133.
T3 chain: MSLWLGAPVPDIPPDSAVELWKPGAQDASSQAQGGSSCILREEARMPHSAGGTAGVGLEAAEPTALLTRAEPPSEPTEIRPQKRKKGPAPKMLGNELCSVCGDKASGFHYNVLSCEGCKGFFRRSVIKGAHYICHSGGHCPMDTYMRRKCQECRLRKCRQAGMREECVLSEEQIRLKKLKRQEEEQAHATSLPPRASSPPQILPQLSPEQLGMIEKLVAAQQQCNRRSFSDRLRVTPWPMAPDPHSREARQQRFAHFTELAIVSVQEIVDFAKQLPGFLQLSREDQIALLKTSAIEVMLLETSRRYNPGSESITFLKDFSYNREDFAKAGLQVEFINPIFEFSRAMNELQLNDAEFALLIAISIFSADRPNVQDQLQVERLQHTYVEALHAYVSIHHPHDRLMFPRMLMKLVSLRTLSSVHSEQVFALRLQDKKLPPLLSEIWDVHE
The gist of the method:
as §1

The target in experiment [7] is T4, NUP98 730-880 Nucleoporin2 (domain begin residue: 730, domain end residue: 880), P52948.
T4 chain: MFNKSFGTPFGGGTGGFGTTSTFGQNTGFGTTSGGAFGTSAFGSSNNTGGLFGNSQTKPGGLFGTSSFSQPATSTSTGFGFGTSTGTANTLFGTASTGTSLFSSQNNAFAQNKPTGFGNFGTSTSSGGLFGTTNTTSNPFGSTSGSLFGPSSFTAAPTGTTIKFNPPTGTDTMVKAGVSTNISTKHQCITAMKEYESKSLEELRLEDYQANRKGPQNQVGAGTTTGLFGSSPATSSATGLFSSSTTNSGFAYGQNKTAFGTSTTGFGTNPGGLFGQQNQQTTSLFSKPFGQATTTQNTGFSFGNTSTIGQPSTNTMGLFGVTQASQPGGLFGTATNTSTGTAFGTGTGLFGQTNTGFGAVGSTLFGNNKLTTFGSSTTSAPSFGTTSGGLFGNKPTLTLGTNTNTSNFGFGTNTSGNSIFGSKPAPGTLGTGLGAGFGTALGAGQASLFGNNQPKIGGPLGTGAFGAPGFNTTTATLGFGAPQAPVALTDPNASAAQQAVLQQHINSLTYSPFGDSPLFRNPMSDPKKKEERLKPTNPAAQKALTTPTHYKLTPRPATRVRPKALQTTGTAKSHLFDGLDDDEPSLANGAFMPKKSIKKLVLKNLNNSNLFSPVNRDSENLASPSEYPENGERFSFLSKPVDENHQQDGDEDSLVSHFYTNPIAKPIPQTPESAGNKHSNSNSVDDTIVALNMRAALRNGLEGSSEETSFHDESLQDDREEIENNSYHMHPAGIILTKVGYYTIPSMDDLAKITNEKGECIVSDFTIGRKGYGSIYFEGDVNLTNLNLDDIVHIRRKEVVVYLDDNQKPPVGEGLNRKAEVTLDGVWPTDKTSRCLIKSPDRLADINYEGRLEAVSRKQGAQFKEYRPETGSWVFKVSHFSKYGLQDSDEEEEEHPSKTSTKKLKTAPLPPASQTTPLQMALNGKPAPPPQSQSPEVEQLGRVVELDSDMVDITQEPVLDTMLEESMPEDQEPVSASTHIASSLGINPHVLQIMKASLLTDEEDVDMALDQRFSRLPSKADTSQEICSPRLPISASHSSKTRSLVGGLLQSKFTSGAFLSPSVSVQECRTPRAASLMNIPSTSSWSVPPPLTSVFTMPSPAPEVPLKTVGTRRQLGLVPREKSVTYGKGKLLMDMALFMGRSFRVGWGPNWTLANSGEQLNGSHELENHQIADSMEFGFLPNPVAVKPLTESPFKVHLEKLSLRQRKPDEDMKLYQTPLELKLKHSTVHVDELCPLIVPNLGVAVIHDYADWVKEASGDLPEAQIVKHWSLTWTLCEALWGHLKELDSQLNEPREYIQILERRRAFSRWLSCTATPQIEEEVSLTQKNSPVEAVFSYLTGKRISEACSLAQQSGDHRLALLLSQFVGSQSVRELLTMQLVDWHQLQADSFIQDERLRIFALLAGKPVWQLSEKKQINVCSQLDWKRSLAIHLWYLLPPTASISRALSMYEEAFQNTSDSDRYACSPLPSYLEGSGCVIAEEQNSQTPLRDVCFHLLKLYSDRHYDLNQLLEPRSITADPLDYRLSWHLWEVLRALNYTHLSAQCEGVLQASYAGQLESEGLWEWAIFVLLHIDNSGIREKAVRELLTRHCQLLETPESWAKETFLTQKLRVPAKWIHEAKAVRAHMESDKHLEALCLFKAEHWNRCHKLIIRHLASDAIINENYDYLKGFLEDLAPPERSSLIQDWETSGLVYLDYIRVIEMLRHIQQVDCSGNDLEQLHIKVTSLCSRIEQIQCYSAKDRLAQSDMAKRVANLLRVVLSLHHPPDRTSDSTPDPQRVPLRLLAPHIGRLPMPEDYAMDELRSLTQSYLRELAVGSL
The gist of the method:
as §1

In experiment [8] the target is T5, NR4A2 327-598 Hormone_recep (domain begin residue: 327, domain end residue: 598), P43354.
T5 chain: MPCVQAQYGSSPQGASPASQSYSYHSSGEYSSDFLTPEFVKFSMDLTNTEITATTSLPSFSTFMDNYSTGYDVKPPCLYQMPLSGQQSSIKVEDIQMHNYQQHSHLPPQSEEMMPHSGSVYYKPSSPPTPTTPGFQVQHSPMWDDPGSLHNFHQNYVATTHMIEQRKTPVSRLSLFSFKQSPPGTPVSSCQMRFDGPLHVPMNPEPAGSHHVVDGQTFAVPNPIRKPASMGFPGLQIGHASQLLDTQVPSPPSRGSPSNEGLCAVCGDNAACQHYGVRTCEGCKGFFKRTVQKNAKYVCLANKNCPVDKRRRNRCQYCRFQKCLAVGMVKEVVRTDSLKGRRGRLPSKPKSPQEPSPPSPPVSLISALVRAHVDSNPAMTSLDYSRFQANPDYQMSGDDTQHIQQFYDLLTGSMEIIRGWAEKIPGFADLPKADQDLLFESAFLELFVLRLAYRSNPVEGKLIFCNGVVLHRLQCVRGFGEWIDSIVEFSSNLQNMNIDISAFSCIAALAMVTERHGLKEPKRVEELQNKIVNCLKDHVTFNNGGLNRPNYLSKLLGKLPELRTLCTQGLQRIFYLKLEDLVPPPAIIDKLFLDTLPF
The gist of the method:
as §1

Experiment [9] deals with PAF1 165-376 Paf1 (domain begin residue: 165, domain end residue: 376), Q8N7H5. The gist of the method: as §1
Experiment [10] has as its target NR2E3 154-410 Hormone_recep (domain begin residue: 154, domain end residue: 410), Q9Y5X4. The gist of the method:
as §1

Experiment [11] addresses T6, NR1H4 256-474 Hormone_recep (domain begin residue: 256, domain end residue: 474), Q96RI1.
T6 chain: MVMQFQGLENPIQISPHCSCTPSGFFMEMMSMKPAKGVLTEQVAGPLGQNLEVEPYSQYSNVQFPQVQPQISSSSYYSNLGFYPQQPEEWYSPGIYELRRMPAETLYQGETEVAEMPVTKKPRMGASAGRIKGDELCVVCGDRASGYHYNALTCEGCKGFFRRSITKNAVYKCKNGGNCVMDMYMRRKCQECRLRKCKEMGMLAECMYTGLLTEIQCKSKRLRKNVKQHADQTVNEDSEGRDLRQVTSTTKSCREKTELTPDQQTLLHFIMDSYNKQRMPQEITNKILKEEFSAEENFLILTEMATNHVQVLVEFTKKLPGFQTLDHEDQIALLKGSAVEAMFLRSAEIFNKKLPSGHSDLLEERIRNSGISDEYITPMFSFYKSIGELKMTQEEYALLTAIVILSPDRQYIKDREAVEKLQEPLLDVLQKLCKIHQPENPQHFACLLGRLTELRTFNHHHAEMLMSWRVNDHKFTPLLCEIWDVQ
The gist of the method: as §1

In experiment [12] the target is NR5A2 297-541 Hormone_recep (domain begin residue: 297, domain end residue: 541), O00482. The gist of the method:
as §1

Chain of NR2E3 154-410 Hormone_recep (domain begin residue: 154, domain end residue: 410), Q9Y5X4 (Q9Y5X4 whole entry): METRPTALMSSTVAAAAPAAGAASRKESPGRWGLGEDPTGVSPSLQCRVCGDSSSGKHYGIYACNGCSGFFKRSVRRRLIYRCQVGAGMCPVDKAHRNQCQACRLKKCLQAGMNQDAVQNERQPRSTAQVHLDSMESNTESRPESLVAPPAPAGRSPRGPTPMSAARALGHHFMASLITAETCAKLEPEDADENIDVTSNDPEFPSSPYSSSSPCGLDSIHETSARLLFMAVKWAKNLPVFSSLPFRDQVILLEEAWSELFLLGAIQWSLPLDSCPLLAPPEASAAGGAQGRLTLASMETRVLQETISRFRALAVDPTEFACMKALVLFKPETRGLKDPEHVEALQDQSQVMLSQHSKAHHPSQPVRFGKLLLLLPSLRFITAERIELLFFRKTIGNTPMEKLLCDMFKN
Chain of NR5A2 297-541 Hormone_recep (domain begin residue: 297, domain end residue: 541), O00482 (O00482 whole entry): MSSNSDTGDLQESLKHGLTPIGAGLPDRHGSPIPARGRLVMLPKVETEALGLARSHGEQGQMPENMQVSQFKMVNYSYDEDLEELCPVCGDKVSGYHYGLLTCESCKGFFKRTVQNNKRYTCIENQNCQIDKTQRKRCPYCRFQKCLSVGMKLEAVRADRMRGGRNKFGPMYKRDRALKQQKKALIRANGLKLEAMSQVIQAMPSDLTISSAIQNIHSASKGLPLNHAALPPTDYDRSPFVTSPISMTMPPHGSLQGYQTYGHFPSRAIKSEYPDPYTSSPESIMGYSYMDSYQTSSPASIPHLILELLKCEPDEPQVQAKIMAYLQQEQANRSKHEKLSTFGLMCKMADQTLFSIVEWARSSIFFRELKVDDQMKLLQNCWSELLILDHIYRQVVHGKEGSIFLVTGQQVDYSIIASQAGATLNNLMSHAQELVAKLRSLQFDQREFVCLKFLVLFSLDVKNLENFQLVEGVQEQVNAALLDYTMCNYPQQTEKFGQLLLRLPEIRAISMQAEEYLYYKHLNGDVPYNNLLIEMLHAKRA

On to MWIYNEKWDMFLPYKL, for which, in experiment [1], the “phage ELISA signal ratio” value is 20.3.

On to PYTGIWFGEYLHNFIP, for which the “phage ELISA signal ratio” value in experiment [2] came out at 9.25.

On to FETLWARHAQGQTQVE, for which, in experiment [3], the “phage ELISA signal ratio” value was determined as 22.

As for QQLADIPTYEWLQRNH, the “phage ELISA signal ratio” value in experiment [4] is 27.

With AAPGSWDYSLLEFHYL, in [2], the “phage ELISA signal ratio” value is 3.03.

As for SMEMMNFTWDPEWFIE, in experiment [5], the “phage ELISA signal ratio” value worked out at 12.9.

With GDFGPDWFSFAWTEEM, the “phage ELISA signal ratio” value in [5] was 13.4.

With SADSMYPELDWLVWAM, in [6], the “phage ELISA signal ratio” value is 10.

With TIDWESVIKTYSPWLD, in [4], the “phage ELISA signal ratio” value was 29.8.

On to WAEWDASQPDWVPEYQ, for which, in [7], the “phage ELISA signal ratio” value is 4.87.

Consider EMLLDQQMWEWVQAMS, for which the “phage ELISA signal ratio” value in experiment [6] worked out at 26.9.

Take WGPFLSFQYAVDPTQE: the “phage ELISA signal ratio” value in [2] came out at 19.1.

MAGPESLNFSWDYIMN: the “phage ELISA signal ratio” value in [5] is 13.4.

For SPFDFWPLQSWWFKTM, the “phage ELISA signal ratio” value in experiment [8] is 9.75.

For MWEPELYDDFHEAVTY, in experiment [7], the “phage ELISA signal ratio” value was determined as 18.1.

For WEQQWFEWTHIEGQDD, in [9], the “phage ELISA signal ratio” value came out at 2.51.

Take EQKQTDSFYWIWQHLD: in experiment [1], the “phage ELISA signal ratio” value came to 3.56.

For TQEMWDWVMMIEMTEF, in [6], the “phage ELISA signal ratio” value was determined as 14.

In the case of GIPYPDFNWENISTLV, in experiment [5], the “phage ELISA signal ratio” value was determined as 6.41.

For DEWWMFYPQPMYDLWH, the “phage ELISA signal ratio” value in experiment [10] came to 6.08.

Regarding GDLEQHLMEWWTREVF, the “phage ELISA signal ratio” value in experiment [11] was 12.3.

Consider WVGNNDWENEWPWVIL, for which the “phage ELISA signal ratio” value in experiment [7] stood at 7.89.

As to LTMAQQFPYLWSALSN, in experiment [12], the “phage ELISA signal ratio” value came to 11.2.

As to YPEIAWLQQMMQSDSR, in [6], the “phage ELISA signal ratio” value was determined as 28.4.

For MPDVPYQWVDLTEWFM, the “phage ELISA signal ratio” value in [2] is 15.

With DIPFSFQWSTDMHPVS, the “phage ELISA signal ratio” value in experiment [5] is 6.7.

As to VQMWSFEQIWVEHMMG, the “phage ELISA signal ratio” value in [3] worked out at 20.1.

In the case of FEELWLKHTAVSKTTE, the “phage ELISA signal ratio” value in [3] is 32.5.
